Results published in PubChem BioAssay (EPA / NIEHS).
Results filed as inconclusive are left out. The source made the active and inactive calls. The calls were made as follows: active = hit-call score of the fitted dose curve at least 0.9, where 1 is the maximum; inconclusive = response in the unintended direction; inactive = score below 0.9.

Each compound was assayed on HMG-CoA synthase (HMGCS2), HMGCS2 (gene 3158) (assay: CLD_HMGCS2_6hr: CellzDirect (CLD) Gene Expression Assay for HMG-CoA synthase (HMGCS2) at 6 hours (AID 2283682);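 also: actives raise HMGCS2 transcript above the 0.2% DMSO vehicle baseline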).
Summary of the method: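 Primary human hepatocytes dosed daily with fresh chemical, 0.2% DMSO vehicle; HMGCS2 mRNA measured at 6 h by qNPA chemiluminescence. Gain of signal fitted against DMSO; cytotoxicity flagged from phase-contrast morphology.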
For `CCC(C)Nc1c([N+](=O)[O-])cc(C(C)(C)C)cc1[N+](=O)[O-]` (stereo not given), the outcome was “inactive”.
In the case of `Cc1cc(C)nc(NC(=O)NS(=O)(=O)c2ccccc2C(=O)OC2COC2)n1`, the outcome is reported as “inactive”.
`CCc1ccc(C(=O)NN(C(=O)c2cc(C)cc(C)c2)C(C)(C)C)cc1` was tested, and the outcome was “inactive”.
With `CCOc1nc(NC)nc(NC(=O)NS(=O)(=O)c2ccccc2C(=O)OC)n1` the outcome was “inactive”.
`Cc1[nH]c(=O)n(C(C)(C)C)c(=O)c1Cl` was tested, and the outcome was “inactive”.
With `O=[N+]([O-])/N=C1\NCCN1Cc1ccc(Cl)nc1` the outcome was “inactive”.
With `COc1cc(OC)nc(NC(=O)NS(=O)(=O)c2cc(NC=O)ccc2C(=O)N(C)C)n1` the outcome was “inactive”.
For `O=C(O)CCCOc1ccc(Cl)cc1Cl`, the outcome was “inactive”.
In the case of `O=C(O)COc1ccc(Cl)cc1Cl`, the outcome is reported as “inactive”.
For `Oc1ccc(Cl)cc1Cc1ccccc1`, the outcome was “inactive”.
`CCS(=O)(=O)c1cccnc1S(=O)(=O)NC(=O)Nc1nc(OC)cc(OC)n1` was tested, and the outcome was “inactive”.
For `O=C1c2ccccc2C(=O)N1SC(Cl)(Cl)Cl`, the outcome was “inactive”.
With `CNC(=O)Oc1ccccc1OC(C)C` the outcome was “inactive”.

Each compound was assayed on xenobiotic metabolism (CYP1A2), CYP1A2 (gene 1544) (assay: CLD_CYP1A2_24hr: CellzDirect (CLD) Gene Expression Assay for xenobiotic metabolism (CYP1A2) at 24 hours (AID 2283683)).
Summary of the method: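 Primary human hepatocytes from two donor preparations dosed daily with multiple concentrations of chemical, 0.2% DMSO vehicle. CYP1A2 mRNA at 24 h quantified by qNPA chemiluminescence; gain of signal analyzed relative to DMSO. Cytotoxicity flagged by phase-contrast morphology.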
In the case of `CCOC1Oc2ccc(OS(C)(=O)=O)cc2C1(C)C` (stereo not given), the outcome is reported as “inactive”.
For `CCC(C)Nc1c([N+](=O)[O-])cc(C(C)(C)C)cc1[N+](=O)[O-]` (stereo not given), the AC50 was 3.05 µM (active).
With `COc1nn(CSP(=S)(OC)OC)c(=O)s1` the AC50 was 3.12 µM (active).
With `C#CCN1C(=O)COc2cc(F)c(N3C(=O)C4=C(CCCC4)C3=O)cc21` the outcome was “inactive”.
In the case of `Cc1cc(C)nc(NC(=O)NS(=O)(=O)c2ccccc2C(=O)OC2COC2)n1`, the outcome is reported as “inactive”.
In the case of `CCc1ccc(C(=O)NN(C(=O)c2cc(C)cc(C)c2)C(C)(C)C)cc1`, the AC50 is reported as 20 µM (active).
`COP(=S)(OC)Oc1ccc([N+](=O)[O-])cc1` was tested, and the AC50 was 2.07 µM (active).
For `CCOc1nc(NC)nc(NC(=O)NS(=O)(=O)c2ccccc2C(=O)OC)n1`, the AC50 was 7.74 µM (active).
With `COC(=O)c1ccccc1S(=O)(=O)NC(=O)N(C)c1nc(C)nc(OC)n1` the outcome was “inactive”.
With `Cc1[nH]c(=O)n(C(C)(C)C)c(=O)c1Cl` the AC50 was 20 µM (active).
In the case of `CC(C)N(C(=O)COc1nnc(C(F)(F)F)s1)c1ccc(F)cc1`, the outcome is reported as “inactive”.
For `COc1cc(OC)nc(NC(=O)NS(=O)(=O)c2cc(NC=O)ccc2C(=O)N(C)C)n1`, the outcome was “inactive”.
`CC(C)(C)C(O)/C(=C\c1ccc(Cl)cc1Cl)n1cncn1` (stereo not given) was tested, and the AC50 was 0.825 µM (active).
For `O=C(O)CCCOc1ccc(Cl)cc1Cl`, the outcome was “inactive”.
`O=C(O)COc1ccc(Cl)cc1Cl` was tested, and the outcome was “inactive”.
For `CCS(=O)(=O)c1cccnc1S(=O)(=O)NC(=O)Nc1nc(OC)cc(OC)n1`, the outcome was “inactive”.
In the case of `COP(=S)(OC)Oc1ccc(SC)c(C)c1`, the AC50 is reported as 9.72 µM (active).
With `CC(C)OC(=O)Nc1cccc(Cl)c1` the AC50 was 2.34 µM (active).
For `O=[N+]([O-])c1c(Cl)c(Cl)c(Cl)c(Cl)c1Cl`, the outcome was “inactive”.
In the case of `CC1(C)C(C=C(Cl)Cl)C1C(=O)OC(C#N)c1ccc(F)c(Oc2ccccc2)c1` (stereo not given), the outcome is reported as “inactive”.
With `CN1CSC(=S)N(C)C1` the outcome was “inactive”.
In the case of `CNC(=O)Oc1ccccc1OC(C)C`, the outcome is reported as “inactive”.

These compounds were tested on ABC Transporter (ABCB1), ABCB1 (gene 5243) (assay: CLD_ABCB1_24hr: CellzDirect (CLD) Gene Expression Assay for ABC Transporter (ABCB1) at 24 hours (AID 2283684);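 as to AC50: potency for increase in ABCB1 mRNA relative to DMSO vehicle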).
Summary of the method: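 Primary human hepatocytes, two donor preparations, dosed daily with fresh solutions; vehicle 0.2% DMSO; harvested at 24 h. ABCB1 mRNA measured by quantitative nuclease protection assay (chemiluminescence); morphology-based cytotoxicity annotated.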
For `O=[N+]([O-])/N=C1\NCCN1Cc1ccc(Cl)nc1`, the outcome was “inactive”.
For `CC(C)(C)C(O)/C(=C\c1ccc(Cl)cc1Cl)n1cncn1` (stereo not given), the AC50 was 29.4 µM (active).
For `CC1(C)C(C=C(Cl)Cl)C1C(=O)OC(C#N)c1ccc(F)c(Oc2ccccc2)c1` (stereo not given), the outcome was “inactive”.
`CN1CSC(=S)N(C)C1` was tested, and the outcome was “inactive”.

The compounds below were run on Broad substrate specificity ATP-binding cassette transporter ABCG2 (Homo sapiens) (UniProt Q9UNQ0) (assay: CLD_ABCG2_24hr: CellzDirect (CLD) Gene Expression Assay for ABC Transporter (ABCG2) at 24 hours (AID 2283685)).
Broad substrate specificity ATP-binding cassette transporter ABCG2 (Homo sapiens), sequence (Q9UNQ0 whole entry, looked up): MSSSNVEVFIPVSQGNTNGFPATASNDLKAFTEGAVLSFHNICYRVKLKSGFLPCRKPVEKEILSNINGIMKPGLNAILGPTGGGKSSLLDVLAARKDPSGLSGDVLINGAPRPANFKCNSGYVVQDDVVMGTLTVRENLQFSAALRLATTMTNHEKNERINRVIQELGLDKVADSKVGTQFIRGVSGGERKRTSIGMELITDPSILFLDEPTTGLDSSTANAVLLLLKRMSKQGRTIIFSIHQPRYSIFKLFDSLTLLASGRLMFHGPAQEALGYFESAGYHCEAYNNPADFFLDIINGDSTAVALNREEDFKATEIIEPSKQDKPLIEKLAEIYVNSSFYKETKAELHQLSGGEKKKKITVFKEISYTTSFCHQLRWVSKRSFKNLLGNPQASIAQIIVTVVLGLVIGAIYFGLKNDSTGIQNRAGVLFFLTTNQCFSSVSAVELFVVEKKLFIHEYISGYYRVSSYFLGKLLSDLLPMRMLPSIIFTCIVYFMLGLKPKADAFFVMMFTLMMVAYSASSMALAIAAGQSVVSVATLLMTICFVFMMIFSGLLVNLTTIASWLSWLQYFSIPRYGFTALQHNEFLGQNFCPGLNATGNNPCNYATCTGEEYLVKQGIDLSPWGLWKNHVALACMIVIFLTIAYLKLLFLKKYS
Summary of the method: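 Primary human hepatocytes were dosed daily with ToxCast chemicals at multiple concentrations (vehicle 0.2% DMSO). ABCG2 mRNA was measured at 24 h by qNPA chemiluminescence; induction was scored as gain of signal versus DMSO.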
In the case of `CCOC1Oc2ccc(OS(C)(=O)=O)cc2C1(C)C` (stereo not given), the outcome is reported as “inactive”.
With `COc1nn(CSP(=S)(OC)OC)c(=O)s1` the outcome was “inactive”.
`C#CCN1C(=O)COc2cc(F)c(N3C(=O)C4=C(CCCC4)C3=O)cc21` was tested, and the outcome was “inactive”.
In the case of `Cc1cc(C)nc(NC(=O)NS(=O)(=O)c2ccccc2C(=O)OC2COC2)n1`, the outcome is reported as “inactive”.
With `COP(=S)(OC)Oc1ccc([N+](=O)[O-])cc1` the outcome was “inactive”.
For `CCOc1nc(NC)nc(NC(=O)NS(=O)(=O)c2ccccc2C(=O)OC)n1`, the outcome was “inactive”.
For `COC(=O)c1ccccc1S(=O)(=O)NC(=O)N(C)c1nc(C)nc(OC)n1`, the outcome was “inactive”.
`CC(C)N(C(=O)COc1nnc(C(F)(F)F)s1)c1ccc(F)cc1` was tested, and the outcome was “inactive”.
`O=[N+]([O-])/N=C1\NCCN1Cc1ccc(Cl)nc1` was tested, and the outcome was “inactive”.
`COc1cc(OC)nc(NC(=O)NS(=O)(=O)c2cc(NC=O)ccc2C(=O)N(C)C)n1` was tested, and the outcome was “inactive”.
For `CC(C)(C)C(O)/C(=C\c1ccc(Cl)cc1Cl)n1cncn1` (stereo not given), the outcome was “inactive”.
In the case of `N#Cc1c(Cl)c(Cl)c(Cl)c(C#N)c1Cl`, the outcome is reported as “inactive”.
With `O=C(O)CCCOc1ccc(Cl)cc1Cl` the outcome was “inactive”.
In the case of `O=C(O)COc1ccc(Cl)cc1Cl`, the outcome is reported as “inactive”.
For `CCS(=O)(=O)c1cccnc1S(=O)(=O)NC(=O)Nc1nc(OC)cc(OC)n1`, the outcome was “inactive”.
For `CC(C)OC(=O)Nc1cccc(Cl)c1`, the outcome was “inactive”.
`O=[N+]([O-])c1c(Cl)c(Cl)c(Cl)c(Cl)c1Cl` was tested, and the outcome was “inactive”.
With `ClC1C(Cl)C(Cl)C(Cl)C(Cl)C1Cl` (stereo not given) the outcome was “inactive”.
For `CN1CSC(=S)N(C)C1`, the outcome was “inactive”.
With `O=C1c2ccccc2C(=O)N1SC(Cl)(Cl)Cl` the outcome was “inactive”.
With `CNC(=O)Oc1ccccc1OC(C)C` the outcome was “inactive”.
